In the library only some 4.6% were active in any assay of this set; here they are far more common.
USP10 block – inhibitors of human USP10 deubiquitinase. Q14694. purified USP10, Ub-rhodamine fluorescence, 60 min. inhibition, % at 20 µM. hit rate 1.1% among 47,000. AID 1645856
UCHL1 block – inhibitors of human UCHL1 deubiquitinase. hit rate 0.2% among 47,000. purified UCHL1, Ub-rhodamine cleavage fluorescence. P09936. AID 1645859. inhibition, % at 20 µM
USP8 inh – human USP8 deubiquitinase inhibition | P40818 | purified USP8, Ub-rhodamine cleavage fluorescence, 30 min | inhibition, % at 20 µM | hit rate 4.2% among 47,000 | AID 1645853
USP7 inh – inhibitors of human USP7 deubiquitinase; Q93009; inhibition, % at 20 µM; purified USP7, Ub-rhodamine cleavage fluorescence; hit rate 0.3% among 47,000
* hit, by the source's call. Rule as the data show it: active = inhibition above about 30%; inactive = the rest.

SMILES | USP10 block | UCHL1 block | USP8 inh | USP7 inh
Cn1c(COc2ccccc2)nnc1SCc1cc(=O)c2cc(Cl)ccc2[nH]1 | 10 | -2 | 33* | -4
O=C(CCCn1c(=O)c2sccc2n(CC(=O)NCCC2=CCCCC2)c1=O)NCc1ccc2c(c1)OCO2 | 15 | -3 | 4 | -1
NC(=O)COC(=O)CCN1c2ccccc2Sc2ccccc21 | 4 | 0 | 2 | -4
COc1ccc(-n2nnnc2-c2c[nH]c3c(F)cc(F)cc23)cc1 | 8 | 0 | 31* | 6
CCc1nc(-c2cccc(-c3noc(CNC(C)=O)n3)c2)cs1 | 0 | -2 | 2 | -3
Cc1nc2ccc(C(=O)Nc3cc(Cl)cc4cccnc34)cc2nc1C | -7 | 4 | 87* | -9
CN(C)S(=O)(=O)c1ccc(N2CCCCC2)c(C(=O)Nc2cnc3ccccc3c2)c1 | -7 | -7 | -110 | -8
CCOc1ccccc1NC(=O)CN1C(=O)c2cccc3cccc1c23 | 26 | -1 | 68* | 9
COc1cccc(-n2ccc(=O)c(-c3nc(-c4cccc(C)c4)no3)n2)c1 | -6 | -12 | 7 | -10
Cc1ccc2c(c1)NC(CCC(=O)NCc1ccc(F)cc1)=NS2(=O)=O | 2 | 1 | 3 | 2
O=C(Nc1ccc2c(c1)OCO2)c1noc2c1CCc1sccc1-2 | 17 | 0 | 53* | 5
Cn1c2ccccc2c(=O)c2c(=O)n(-c3ccccc3)c(-c3ccc(F)cc3)nc21 | 5 | -1 | 7 | 7
O=C(Nc1ccc(F)cc1)Nc1ccccc1OCc1cc(=O)n2ccccc2n1 | 25 | -1 | 43* | 5
Cc1ccc(-n2ccn3c(CCC(=O)NCc4ccc(F)cc4)nnc3c2=O)cc1C | 10 | 7 | 67* | 24
Cc1[nH]c(C(=O)NC2CCCCCC2)c(C)c1S(=O)(=O)N1CCCC1 | 8 | 1 | 39* | 13
COc1cccc(CNC(=O)Cn2cnc3nc(SC)ncc3c2=O)c1 | -6 | -15 | -5 | -14
CC(C)c1ncc(CN2CCc3nc(-c4ccccn4)[nH]c(=O)c3C2)cn1 | -4 | -1 | -238 | 0
COc1ccc(C(=O)Nc2ccccc2C(=O)NC(Cc2ccc(O)cc2)C(=O)NNC(=O)c2ccccc2Cl)cc1 (configuration not stated) | 62* | 3 | 59* | 12
CN(C(=O)c1cccs1)c1nc2c(s1)CCc1occc1-2 | 4 | 1 | 6 | -14
CCC1(CC)Oc2ccc(C(=O)CCN(C)C)cc2O1 | 6 | 2 | 32* | 7
CC1Cc2ccccc2N1S(=O)(=O)c1cccc(C(=O)OCC(=O)Nc2ccc3c(c2)OCO3)c1 (configuration not stated) | 8 | 1 | 37* | 7
O=C(COc1ccccc1-c1nnc(-c2ccccc2)o1)NCc1ccco1 | 25 | 19 | 84* | 16
Clc1ccc2nc(COc3ccccc3Cc3ccccc3)[nH]c2c1 | 9 | 4 | 63* | -8
COC(=O)c1cc2c(ccn2C)n1CC(=O)N1CCN(Cc2ccccc2)CC1 | -5 | -20 | 32* | -33
CCN1c2ccc(S(=O)(=O)N3CCOCC3)cc2N(Cc2c(F)cccc2F)C1C (configuration not stated) | 1 | -2 | -26 | 2
SMILES | USP10 block | UCHL1 block | USP8 inh | USP7 inh
CN(C(=O)c1cccnc1-c1nc2ccccc2s1)c1ccccc1 | 1 | 2 | -21 | 0
CNC(=O)c1cc2c(=O)n3cccc(C)c3nc2n1Cc1ccccc1 | 1 | 5 | 21 | 4
COc1ccccc1CNC(=O)CCC1CCCC1 | 4 | 1 | 3 | -27
COc1ccc2[nH]cc(CCN=C(NC(=O)C(C)C)Nc3nc(C)cc(C)n3)c2c1 | -1 | 6 | 12 | 4
CCCn1c(-c2ccc(F)cc2)cn2c(-c3ccccc3)c(-c3ccccc3)nc12 | 3 | 0 | 68* | 3
COc1ccc(NC(=O)[C@H](C)NC(=O)c2cc3c(OC)cccc3[nH]2)cc1Cl | 51* | 10 | 98* | 39*
Cc1cc(C)cc(-n2ccnc(SCC(=O)Nc3cccc(Cl)c3)c2=O)c1 | 7 | 4 | -4 | 6
O=C(NCc1ccccc1Cl)C1CCN(c2ccc(-c3ccccc3)nn2)CC1 | 30* | -1 | 47* | 9
O=C(/C=C1\NCCc2cc3c(cc21)OCCCO3)c1ccc(OC(F)(F)F)cc1 | -5 | -7 | 53* | -14
O=C(Nc1cccc(Cl)c1)N1CCC(c2cc(-c3ccco3)n[nH]2)CC1 | -5 | -12 | 80* | -7
O=C(Cn1c(=O)c2c(ncn2C2CCCC2)n(Cc2ccccc2)c1=O)NCc1ccccc1Cl | 0 | -1 | 14 | -16
Cc1ccc(-c2nc3ncccc3o2)cc1NC(=O)COc1ccc([N+](=O)[O-])cc1 | -3 | 1 | -6 | 0
O=C(Cn1cc(C(=O)C(F)(F)F)c2cc(Br)ccc21)N1CCc2ccccc21 | 36* | -2 | 2 | 5
COc1cccc(NC(=O)CCc2c(C)nn(-c3cc(N4CCCCC4)ncn3)c2C)c1 | 2 | 6 | -25 | 5

Compound activity as filed in PubChem BioAssay.
